# Assay results published in PMC4336329 (PLoS ONE, 2015).
# Out of some 310,000 compounds screened, about 14,000 (4.5%) showed an effect of 50% or more. Effects have a minus sign here. Shown is part of a subset that was picked to be rich in strong results.
# Target: human ether-à-go-go-related gene (hERG) potassium channel (human, UniProt Q12809)
# Test: primary screen, population patch clamp on CHO cells stably expressing hERG; higher = less effect of the substance
# 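Also: peak tail current of the secondary pulse compared with the same well before compound.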
# Sequence of human ether-à-go-go-related gene (hERG) potassium channel (Q12809 whole entry, looked up): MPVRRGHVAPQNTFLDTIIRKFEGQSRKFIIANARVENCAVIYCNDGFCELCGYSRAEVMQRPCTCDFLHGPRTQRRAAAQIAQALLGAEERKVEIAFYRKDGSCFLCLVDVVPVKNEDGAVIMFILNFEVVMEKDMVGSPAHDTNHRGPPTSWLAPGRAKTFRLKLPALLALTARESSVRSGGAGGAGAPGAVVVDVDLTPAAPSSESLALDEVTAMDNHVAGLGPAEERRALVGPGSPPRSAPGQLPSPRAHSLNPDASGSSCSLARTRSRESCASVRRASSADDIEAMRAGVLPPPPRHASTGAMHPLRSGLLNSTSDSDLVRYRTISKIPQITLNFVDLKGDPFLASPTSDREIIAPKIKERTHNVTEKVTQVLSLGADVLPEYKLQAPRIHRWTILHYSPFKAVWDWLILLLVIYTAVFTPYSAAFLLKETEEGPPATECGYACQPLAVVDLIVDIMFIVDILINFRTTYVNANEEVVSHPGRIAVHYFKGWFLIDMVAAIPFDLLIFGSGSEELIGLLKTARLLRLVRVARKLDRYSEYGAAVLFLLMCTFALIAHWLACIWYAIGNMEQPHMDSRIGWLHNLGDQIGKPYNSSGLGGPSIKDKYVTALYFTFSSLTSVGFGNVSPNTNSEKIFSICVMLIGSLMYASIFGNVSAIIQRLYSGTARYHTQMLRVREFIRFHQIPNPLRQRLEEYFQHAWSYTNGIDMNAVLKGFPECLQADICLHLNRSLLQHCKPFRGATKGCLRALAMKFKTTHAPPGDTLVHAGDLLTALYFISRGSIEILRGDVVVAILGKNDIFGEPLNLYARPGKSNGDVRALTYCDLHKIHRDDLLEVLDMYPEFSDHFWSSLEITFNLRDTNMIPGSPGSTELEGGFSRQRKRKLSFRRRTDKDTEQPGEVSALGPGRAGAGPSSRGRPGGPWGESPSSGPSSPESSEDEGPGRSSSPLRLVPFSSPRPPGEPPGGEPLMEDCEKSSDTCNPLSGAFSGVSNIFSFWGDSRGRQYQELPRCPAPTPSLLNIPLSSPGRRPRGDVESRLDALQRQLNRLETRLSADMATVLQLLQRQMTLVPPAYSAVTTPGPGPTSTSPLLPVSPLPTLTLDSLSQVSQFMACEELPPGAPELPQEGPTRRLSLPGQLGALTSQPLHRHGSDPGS
row,Structure (SMILES),"hERG current change (%, negative = inhibition) at 10uM [%]"
1,COCCN(CCOC)c1nc(-c2ccc(Cl)cc2)nc2ccccc12,-5.82
2,O=C(CCN1C(=O)c2ccccc2S1(=O)=O)N1CCN(c2ccc(F)cc2)CC1,-61.9
3,O=C(CN1CCCN(S(=O)(=O)c2ccc(F)cc2)CC1)Nc1cccc(F)c1,-50.3
4,Cc1ccc(S(=O)(=O)c2nnn3c2nc(N2CCOCC2)c2ccccc23)c(C)c1,-31.3
5,CCN1CCN(C(=O)c2cc3cc(F)ccc3[nH]2)CC1,-65
6,COc1ccc(OCC(=O)OCC(=O)N2CC(=O)Nc3ccccc32)cc1,-3.16
7,O=[N+]([O-])c1cccc(S(=O)(=O)Nc2ccc(S(=O)(=O)Nc3nccs3)cc2)c1,13.9
8,CCOc1ccccc1C(=O)NCC(=O)NCC1CCCCC1,12.2
9,CCOC(=O)c1csc(NC(=O)c2ccccc2)n1,-8.86
10,Cc1ccccc1NC(=O)C1CCN(c2cnccn2)CC1,-14.7
11,Brc1cc2c(cc1/C=N/Nc1nc(N3CCCC3)nc(N3CCOCC3)n1)OCO2,-51.3
12,COc1ccc(NC(=O)c2cc(S(=O)(=O)Nc3ccc(OC)cc3)cs2)cc1,-3.01
13,COc1cc(CNCc2ccncc2)cc(Br)c1OCc1ccccc1F.Cl,-43.3
14,Cc1ccc(C(=O)N(C)CC(=O)Nc2cccc(C)c2C)o1,9.83
15,Cc1ccc(-n2c(O)c(C=NC3CCS(=O)(=O)C3)c3ccccc3c2=O)c(C)c1 (stereo not drawn),-0.346
16,CCN(C(=O)COC(=O)Cc1c[nH]c2ccccc12)c1c(N)n(Cc2ccccc2)c(=O)[nH]c1=O,16.3
17,O=C(COC(=O)C1=COCCO1)Nc1ccc(F)c(F)c1,-1.21
18,COc1ccccc1NC(=O)NCCCN1CCN(c2cccc(Cl)c2)CC1,-73.7
19,O=C(NCC1CCCO1)c1cnn2c(C(F)F)cc(C3CC3)nc12 (stereo not drawn),-2.7
20,COc1cc(-c2noc(C)c2-c2ccc3[nH]ccc3c2)cc(OC)c1OC,8.02
21,COc1ccc(CC2(CO)CCN(Cc3cnn(-c4ccccc4OC)c3)CC2)cc1,-64.8
22,Cc1cc(-c2nn(-c3ccccc3F)cc2CN2CCC(O)CC2)c(C)s1,-28.9
23,COc1ccc(NC(=O)CSc2cn[nH]n2)cc1OC,31.4
24,Cc1ccc2oc(C(=O)NCC(c3ccco3)N3CCCC3)c(C)c2c1 (stereo not drawn),-33.8

row,Structure (SMILES),"hERG current change (%, negative = inhibition) at 10uM [%]"
1,O=C(CCCCn1c(=O)c2ccccc2n(CC(=O)NC2CCCC2)c1=O)NCc1ccco1,-15.6
2,C/C(=N\NC(=O)C(NC(=O)c1ccccc1)C(C)C)c1ccccc1 (stereo not drawn),21.2
3,O=C(Nc1ccc(Cl)c(-c2nc3ccccc3[nH]2)c1)c1ccc2c(c1)OCO2,-15
4,COCCCNC(=O)c1cccn2c(=O)c3cc4ccccc4cc3nc12,-42.2
5,Br.COC(=O)c1ccc(CN2CCSC2=N)cc1,6.85
6,Cc1c(NC(=O)CN2C(=O)c3ccc([N+](=O)[O-])cc3C2=O)c(=O)n(-c2ccccc2)n1C,8.89
7,COc1ccc(Cl)cc1C(=O)C1CCCN(CCO)C1 (stereo not drawn),-11.2
8,Cc1ccc(C(=O)OCC(=O)Nc2ncc(C(F)(F)F)cc2Cl)cc1NC(=O)c1ccco1,-50.1
9,COCCCN(C(=O)c1ccccc1F)c1nc(-c2ccc(OC)cc2)cs1,8.7
10,CCCCNC(=O)c1nc2ncc(Br)cn2n1,-21
11,COc1ccc(CNCc2cc3c(cc2[N+](=O)[O-])OCO3)cc1.O=C(O)C(=O)O,-40.8
12,CC1CCc2nc(NC(=O)CN3CCN(Cc4ccc5c(c4)OCO5)CC3)sc2C1 (stereo not drawn),-66.7
13,COc1ccc(CNC(=O)[C@H](C)NC(=O)N2CCn3c2nc2ccccc23)cc1,-57.7
14,CC(C)c1ccc(O)c(NC(=S)NC(=O)c2cccnc2)c1,11
15,Cc1ccccc1C(=O)c1cccn1CC(=O)NCC(C)c1ccccc1 (stereo not drawn),-20.3
16,C[C@H](CCC(=O)O)[C@H]1CC[C@H]2[C@@H]3CC[C@@H]4C[C@H](O)CC[C@]4(C)[C@H]3C[C@H](O)[C@]12C,11.8
17,O=C(c1cccs1)N1CCN(CCc2ccccc2)CC1,-48.6
18,CCOC(=O)c1c(NC(=O)COC(=O)CCOc2ccccc2C)sc(C(=O)NC)c1C,20.1
19,Cn1c(=O)c2c(nc(Sc3ncccn3)n2Cc2ccccc2Cl)n(C)c1=O,-8.1
20,O=C(CN1CCN(c2ccccc2)CC1)Nc1ccc2c(c1)OCCO2,5.46
21,COc1cc(C(=O)OCc2cc(=O)c(O)co2)ccc1OC(F)F,-12.9
22,COc1cccc(CN2CCN(C(=O)c3ccc(-c4ccccc4)cc3)CC2)c1,-38.3
23,Cc1cc(C(=O)NC2CC(C)(C)Cc3c2cnn3-c2cccc(F)c2)nn1C (stereo not drawn),-2.79
24,Cc1ccc(S(=O)(=O)N(C)C)cc1NC(=S)N(CCC#N)Cc1cccnc1,-10.3
